Bioassay records (PubChem BioAssay)
Pol beta inh: DNA polymerase beta (human) inhibition; P06746; Pol beta primer extension/strand displacement, fluorescence kinetic; Potency, µM (top dose mostly 114 µM), most hits filed as inhibitors; 1.3% of 340,000 active; AID 485314
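10 nM enzyme + cpd, 15 min RT; start with substrate 50 nM final; read 0 min and after 10 min RT. Corrected, normalized data; 4-parameter Hill curve fit.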
TDP1 inh: TDP1 (human) enzyme inhibition | 0.28% of 350,000 active | Potency, µM (highest dose often 130 µM), usual class: inhibitors | Q9NUW8 | recombinant TDP1, AlphaScreen DNA substrate cleavage; also: nearly all actives have a fitted effect of over 40% in size
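Tdp1 1 nM final; 15 min RT w/ cpd; substrate 15 nM, 5 min; beads 10 ug/ml, 10 min; AlphaScreen read. Neg ctrl: no enzyme.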
Pol kappa inh-1: DNA polymerase kappa (human) inhibition | Q9UBT6 | purified Pol kappa, fluorescent DNA synthesis assay, 10 min | Potency, µM (top dose mostly 107 µM), most hits filed as inhibitors | 0.53% of 400,000 active | AID 588579
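Kinetic fluorescence screen: compound preincubated 15 min RT with 10 nM enzyme; 50 nM substrate (final) initiates; reads at 0/10 min.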
POLI inh: blocks human DNA polymerase iota activity; Q9UNA4; Pol iota fluorescent replication assay, 10 min; Potency, µM (highest dose often 115 µM), usual class: inhibitors; 1% of 390,000 active; AID 588590
Target sequence (Q9UNA4 whole entry, looked up): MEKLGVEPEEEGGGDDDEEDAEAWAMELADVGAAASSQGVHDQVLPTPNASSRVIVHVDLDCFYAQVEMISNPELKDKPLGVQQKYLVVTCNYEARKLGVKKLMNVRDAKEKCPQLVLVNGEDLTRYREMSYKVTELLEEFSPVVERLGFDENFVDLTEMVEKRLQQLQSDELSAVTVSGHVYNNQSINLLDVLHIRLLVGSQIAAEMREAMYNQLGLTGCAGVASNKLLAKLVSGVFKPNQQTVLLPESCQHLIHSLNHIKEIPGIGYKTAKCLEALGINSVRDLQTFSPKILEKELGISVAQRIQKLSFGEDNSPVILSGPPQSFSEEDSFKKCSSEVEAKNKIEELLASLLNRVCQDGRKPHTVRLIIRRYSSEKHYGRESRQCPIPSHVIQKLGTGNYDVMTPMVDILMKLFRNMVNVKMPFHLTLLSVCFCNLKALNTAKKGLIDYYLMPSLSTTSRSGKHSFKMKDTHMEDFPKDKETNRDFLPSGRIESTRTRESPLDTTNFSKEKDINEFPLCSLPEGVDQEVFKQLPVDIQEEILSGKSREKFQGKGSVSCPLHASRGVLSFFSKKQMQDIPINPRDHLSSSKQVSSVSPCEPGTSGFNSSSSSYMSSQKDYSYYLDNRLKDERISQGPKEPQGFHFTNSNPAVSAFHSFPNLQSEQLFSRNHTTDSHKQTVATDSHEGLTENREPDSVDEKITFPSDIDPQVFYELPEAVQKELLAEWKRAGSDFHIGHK
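Fluorescent replication assay read twice, at 0 min and 10 min after adding 50 nM (final) substrate. Enzyme (10 nM) and compounds were first incubated 15 min at room temperature; enzyme-free buffer wells were negative controls.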
Pol eta inh-1: blocks human DNA polymerase eta activity. recombinant Pol eta, fluorescent DNA replication assay. Potency, µM (doses to about 114 µM), most hits filed as inhibitors. 1.2% of 390,000 active
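Fluorescent replication assay: 50 nM final substrate added after a 15 min room-temperature compound preincubation with 10 nM enzyme. Signal taken at 0 min and again at 10 min.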
TbPGK inh: TbPGK inhibition, hit validation; shares compounds with Pol kappa inh-1; TbPGK coupled GAPDH assay, Kinase-Glo luminescence; Potency, µM (series often up to 57.5 µM), usual class: inhibitors; 79% of 500 active; AID 686980; also: nearly all actives have a fitted effect of over 65% in size
Pol iota confirm: Confirm cherry-picked inhibitors of human polymerase iota; Pol iota primer extension, TAMRA/BHQ fluorescence; shares compounds with Pol kappa inh-1; Potency, µM, usual class: inhibitors; 77% of 1,500 active
GALK confirm: confirmation of human galactokinase (GALK) inhibitors | shares compounds with Pol eta inh-1 | purified GALK, Kinase-Glo ATP depletion luminescence | Potency, µM (highest dose often 115 µM), actives largely listed as inhibitors | 70% of 150 active | AID 2015
GALK redox cs: generates H2O2 by redox cycling, flagging GALK artifacts; shares compounds with Pol eta inh-1; Phenol red-HRP H2O2 redox cycling, absorbance 600 nm; Potency, µM (titrated, usually from 115 µM), usual class: inhibitors; 40% of 150 active; AID 2035
HEK293 viability: counter-screen for GALK inhibitors: HEK293 cell cytotoxicity. shares compounds with Pol eta inh-1. HEK-293 viability, ATP luminescence (CellTiter-Glo), 24/48 h. Potency, µM (series often up to 46.1 µM), most hits filed as inhibitors. 10% of 170 active
Pol kappa inh-2: Pol kappa (human) inhibition, cherry-pick confirmation; shares compounds with Pol eta inh-1; purified Pol-kappa, fluorescent strand-displacement substrate; Potency, µM, most hits filed as inhibitors; 76% of 920 active; AID 720501
Pol eta inh-2: Pol eta (human) inhibition, cherry-pick confirmation; 64% of 2,600 active; Pol eta primer extension, TAMRA/BHQ fluorescence, 10 min; Potency, µM, usual class: inhibitors; shares compounds with Pol eta inh-1
Each line names hits and unclear results; the compound was inactive in the other large screens (follow-up assays come after a bar, where shown). Hits are enriched below; roughly 2.4% of the tested compounds scored in any of these assays. Calls follow the shape of the dose curve; as a rule, active = well fitted curve in the direction sought with a large enough effect; inconclusive = small, poorly fitted or top-dose-only effect, or another doubt; inactive = no such curve, though single readings can be large; an effect the other way counts as inactive or inconclusive.

O=C(O)c1ccc(NC2=C/C(=N/S(=O)(=O)c3ccccc3)c3ccccc3C2=O)cc1	POLI inh inconclusive, Pol eta inh-1 8.9µM | Pol iota confirm 19 | GALK confirm inconclusive | GALK redox cs 6µM | HEK293 viability 11µM | Pol eta inh-2 21
O=C1c2cc(O)c(O)cc2OC(c2ccc(O)c(O)c2)C1O (stereo not drawn)	Pol kappa inh-1 8.9µM, POLI inh 3.2µM, Pol eta inh-1 14µM (no result: Pol beta inh, TDP1 inh) | Pol iota confirm 38 | Pol kappa inh-2 19 | Pol eta inh-2 27
COc1ccc(NC(=O)/C(C#N)=C\c2ccc(OCc3ccc(C(=O)O)cc3)c(OC)c2)cc1	TDP1 inh inconclusive, POLI inh 32µM, Pol eta inh-1 inconclusive | Pol iota confirm inconclusive | Pol eta inh-2 inconclusive
O=C(CSc1nccc(=O)[nH]1)N1N=C2/C(=C/c3ccco3)CCCC2C1c1ccco1 (stereo not drawn)	Pol beta inh 28µM, TDP1 inh inconclusive, Pol kappa inh-1 inconclusive, POLI inh 45µM, Pol eta inh-1 25µM | Pol iota confirm 38 | Pol eta inh-2 30
Cc1ccnc2c(N)cccc12	none (no result: Pol beta inh, TDP1 inh, Pol eta inh-1)
O=C1c2cc([N+](=O)[O-])cc3cc([N+](=O)[O-])cc(c23)C(=O)N1c1ccccn1	Pol beta inh inconclusive, Pol kappa inh-1 inconclusive, POLI inh inconclusive, Pol eta inh-1 15.8µM | Pol iota confirm 67 | Pol kappa inh-2 21.2 | Pol eta inh-2 30.1
O=[N+]([O-])c1ccc(CNc2ccc(Cl)cc2)s1	none
Cc1cc(C)c(S(=O)(=O)/N=C2\C=C(Nc3ccc(C(=O)O)cc3)C(=O)c3ccccc32)c(C)c1	Pol beta inh 22µM, Pol kappa inh-1 89µM, POLI inh 14µM, Pol eta inh-1 11µM | Pol iota confirm 67 | Pol eta inh-2 17
C/C(N)=C(/C#N)C(=O)CSc1nc2ccccc2c(=O)n1Cc1ccc(F)cc1	Pol beta inh 7.9µM, Pol kappa inh-1 79µM, POLI inh 11µM, Pol eta inh-1 20µM (no result: TDP1 inh) | Pol iota confirm 42 | Pol kappa inh-2 38 | Pol eta inh-2 48
CCC(=O)Nc1ccc(C(=O)COC(=O)c2nc3nccc(C)n3n2)cc1	TDP1 inh 15.8µM, Pol kappa inh-1 inconclusive, POLI inh 3.98µM, Pol eta inh-1 3.55µM (no result: Pol beta inh) | Pol iota confirm 16.8 | Pol kappa inh-2 16.8 | Pol eta inh-2 26.9
CCc1nn2c(=O)cc(COc3ccc(/C=C4\C(=N)N5N=C(C)SC5=NC4=O)cc3)nc2s1	Pol beta inh 35.5µM, TDP1 inh inconclusive, Pol kappa inh-1 79.4µM, POLI inh inconclusive, Pol eta inh-1 7.08µM | Pol iota confirm 33.6 | Pol kappa inh-2 18.9 | Pol eta inh-2 47.8
CN(C)c1ccc2nc3c(=O)[nH]c(=O)nc-3n(CC(O)C(O)C(O)CO)c2c1 (stereo not drawn)	Pol beta inh 25µM, Pol kappa inh-1 inconclusive, POLI inh 28µM, Pol eta inh-1 inconclusive (no result: TDP1 inh) | Pol iota confirm 24 | Pol kappa inh-2 inconclusive | Pol eta inh-2 38
CCC(C)n1c(SCc2ccc(F)cc2Cl)nc2ccsc2c1=O (stereo not drawn)	none
C=CCN=C1NN=C(c2cc(C)n(CCOC)c2C)CS1	none
CCc1ccc(NC(=O)C2(c3cccs3)CCOCC2)cc1	none
O=C(Nc1nnc(S(=O)(=O)N2CCCc3ccccc32)s1)c1ccc(Cl)cc1	Pol eta inh-1 inconclusive | Pol kappa inh-2 inconclusive
Cc1ccc(-n2c(C)nc3oc4ccccc4c(=O)c3c2=O)cc1	Pol beta inh 39.8µM, Pol kappa inh-1 inconclusive, POLI inh inconclusive, Pol eta inh-1 79.4µM | Pol iota confirm 23.8 | Pol eta inh-2 37.9
O=C1NN(c2ccccc2)C(=O)/C1=C/c1cccs1	Pol beta inh inconclusive (no result: Pol kappa inh-1, POLI inh, Pol eta inh-1)
COc1ccc(C(=O)c2cn(CC(=O)Nc3ccc4c(c3)OCCO4)c3ccc(OC)cc3c2=O)cc1	Pol beta inh 8.9µM, Pol kappa inh-1 inconclusive, POLI inh 14µM, Pol eta inh-1 inconclusive (no result: TDP1 inh) | Pol iota confirm 7.5 | Pol kappa inh-2 6 | Pol eta inh-2 inconclusive
CN(Cc1cnc2nc(N)nc(N)c2n1)c1ccc(C(=O)N[C@H](CCC(=O)O)C(=O)O)cc1	none (no result: Pol beta inh, POLI inh, Pol eta inh-1)
Cc1[nH][nH]c(=O)c1C(c1ccc(-c2ccccc2C(=O)O)o1)c1c(C)[nH][nH]c1=O	Pol beta inh 10µM, Pol kappa inh-1 inconclusive, POLI inh 10µM, Pol eta inh-1 11µM (no result: TDP1 inh) | Pol iota confirm 47 | GALK confirm inactive | GALK redox cs 6.7µM | HEK293 viability inactive | Pol eta inh-2 27
CC(=O)N(C)C	none (no result: Pol beta inh, POLI inh, Pol eta inh-1)
CCOc1ccc(NC(=O)c2c(NCc3cccnc3)sc3c2CCCC3)cc1	none
O=C1CCC(=O)N1c1ccc(-c2nc3sc4c(c3c(=O)o2)CCC4)cc1	none
Cc1nn(C(C)C(=O)NC2C(=O)N3C(C(=O)O)=C(CSc4nnnn4C)CSC23)cc1Cl (stereo not drawn)	Pol beta inh 25µM, Pol kappa inh-1 inconclusive, POLI inh 16µM, Pol eta inh-1 20µM | TbPGK inh inactive | Pol eta inh-2 inconclusive
COc1cc(/C=C2\CCCc3c2nc2ccccc2c3C(=O)O)cc(OC)c1O	none
COc1ccccc1NC(=O)CSc1nc2c(oc3ccccc32)c(=O)n1Cc1ccco1	none
O=C1c2ccccc2-c2onc3ccc(N4CCCC4)c1c23	Pol beta inh 79µM, POLI inh 35µM, Pol eta inh-1 inconclusive | Pol iota confirm 60 | Pol kappa inh-2 inconclusive | Pol eta inh-2 inconclusive
CCOC(=O)N/N=C(C)/C=C/c1ccccc1	Pol kappa inh-1 inconclusive, POLI inh inconclusive
Cc1ccccc1C(=O)NCC(=O)OC(C(=O)Nc1cc(C(F)(F)F)ccc1Cl)c1ccccc1 (stereo not drawn)	none (no result: Pol beta inh, Pol kappa inh-1, POLI inh, Pol eta inh-1)
Cc1ccc(N2CCN(C(=O)c3c4c(nc5ccccc35)C(=O)N(C3CCCCC3)C4)CC2)c(C)c1	Pol beta inh inconclusive
